The values that follow come from article PMC7862700, “An all-to-all approach to the identification of sequence-specific readers for epigenetic DNA modifications on cytosine”.

Holding throughout (assay): DAPPL (digital affinity profiling via proximity ligation, sequencing); 10 mM Tris-HCl pH 7.5, 50 mM NaCl, 1 mM DTT, 4% glycerol, room temperature, 30 min; GST-TFs on glutathione beads, 16-mer random dsDNA library, 0.1% formaldehyde crosslink after washing; high values mean tight binding
What all share (details): protein: recombinant; tags: N-terminal GST; dsDNA, one strand shown

The target of one experiment is T1, ELK1 (Homo sapiens, UniProt P19419 1-428).
T1 sequence: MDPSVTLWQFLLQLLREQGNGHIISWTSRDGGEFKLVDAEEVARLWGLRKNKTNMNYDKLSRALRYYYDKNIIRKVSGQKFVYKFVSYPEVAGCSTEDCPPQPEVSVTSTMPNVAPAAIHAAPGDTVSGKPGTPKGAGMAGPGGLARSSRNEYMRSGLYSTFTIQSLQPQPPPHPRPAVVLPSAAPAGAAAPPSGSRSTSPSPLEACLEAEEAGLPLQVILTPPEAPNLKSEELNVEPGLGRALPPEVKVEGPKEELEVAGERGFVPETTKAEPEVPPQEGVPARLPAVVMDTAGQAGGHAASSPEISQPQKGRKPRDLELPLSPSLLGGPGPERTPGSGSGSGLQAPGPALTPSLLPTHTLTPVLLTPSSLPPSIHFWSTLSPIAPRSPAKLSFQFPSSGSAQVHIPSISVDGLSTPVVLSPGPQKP
In a few lines:
(§1)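 Pools were built from human transcription factors expressed in yeast as GST fusions, captured on glutathione beads and DNA-barcoded, along with a tag-only sample. Incubation with 200 nmole of a 16-mer random double-stranded DNA library lasted 30 min at room temperature in Tris/NaCl/DTT/glycerol buffer, and was followed by washing, 0.1% formaldehyde crosslinking, proximity ligation, PCR amplification and Illumina NextSeq500 sequencing. Binding signal is the quotient of each hexamer's read frequency for a factor and its frequency for the tag-only sample.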

The target of the next experiment is T2, GABPA (Homo sapiens, UniProt Q06546 1-454).
T2 sequence: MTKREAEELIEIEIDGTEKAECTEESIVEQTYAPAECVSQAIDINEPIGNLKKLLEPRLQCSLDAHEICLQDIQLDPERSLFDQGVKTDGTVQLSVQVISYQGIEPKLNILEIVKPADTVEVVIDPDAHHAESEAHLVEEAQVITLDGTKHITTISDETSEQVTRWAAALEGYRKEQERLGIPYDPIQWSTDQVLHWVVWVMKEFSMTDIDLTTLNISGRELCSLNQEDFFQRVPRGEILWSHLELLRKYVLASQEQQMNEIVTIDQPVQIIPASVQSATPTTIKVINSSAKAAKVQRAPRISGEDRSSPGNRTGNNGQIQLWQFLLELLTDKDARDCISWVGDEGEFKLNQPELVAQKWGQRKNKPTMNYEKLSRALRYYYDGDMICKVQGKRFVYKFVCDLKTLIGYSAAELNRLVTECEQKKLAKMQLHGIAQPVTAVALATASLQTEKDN
The procedure, abridged:
as §1

A further experiment deals with T3, ERG (Homo sapiens, UniProt P11308 1-479).
T3 sequence: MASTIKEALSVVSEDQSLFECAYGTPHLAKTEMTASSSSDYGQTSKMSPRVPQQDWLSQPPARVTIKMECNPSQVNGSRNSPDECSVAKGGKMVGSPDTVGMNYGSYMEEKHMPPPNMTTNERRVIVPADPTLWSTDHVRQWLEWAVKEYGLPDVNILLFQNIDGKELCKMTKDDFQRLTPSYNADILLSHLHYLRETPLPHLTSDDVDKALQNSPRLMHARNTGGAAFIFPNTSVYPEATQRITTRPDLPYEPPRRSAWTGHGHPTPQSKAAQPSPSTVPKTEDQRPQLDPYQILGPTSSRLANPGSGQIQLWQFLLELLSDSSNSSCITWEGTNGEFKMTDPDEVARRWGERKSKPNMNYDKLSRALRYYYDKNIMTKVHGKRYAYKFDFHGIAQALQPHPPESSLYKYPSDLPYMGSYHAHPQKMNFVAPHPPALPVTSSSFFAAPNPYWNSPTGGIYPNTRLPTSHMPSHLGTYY
The procedure, abridged:
as §1

The target of the next experiment is ELF1 (Homo sapiens, UniProt P32519 1-619). In a few lines:
as §1

The target in another experiment is T4, EHF (Homo sapiens, UniProt Q9NZC4 1-300).
T4 sequence: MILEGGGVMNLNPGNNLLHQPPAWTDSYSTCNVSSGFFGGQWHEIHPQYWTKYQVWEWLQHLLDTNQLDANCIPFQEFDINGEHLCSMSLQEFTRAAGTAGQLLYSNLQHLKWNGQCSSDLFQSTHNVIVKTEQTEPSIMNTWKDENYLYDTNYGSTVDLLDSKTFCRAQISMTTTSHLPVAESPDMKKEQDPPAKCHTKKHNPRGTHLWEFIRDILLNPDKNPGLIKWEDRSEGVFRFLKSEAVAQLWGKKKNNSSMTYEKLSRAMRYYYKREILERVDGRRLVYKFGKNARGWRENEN
The procedure, abridged: as §1

The next experiment addresses SPI1 (Homo sapiens, UniProt P17947 1-270). In a few lines: as §1
The target of a further experiment is SPIB (Homo sapiens, UniProt Q01892 1-262). The procedure, abridged:
as §1

The target in the next experiment is T5, FEV (Homo sapiens, UniProt Q99581 1-238).
T5 sequence: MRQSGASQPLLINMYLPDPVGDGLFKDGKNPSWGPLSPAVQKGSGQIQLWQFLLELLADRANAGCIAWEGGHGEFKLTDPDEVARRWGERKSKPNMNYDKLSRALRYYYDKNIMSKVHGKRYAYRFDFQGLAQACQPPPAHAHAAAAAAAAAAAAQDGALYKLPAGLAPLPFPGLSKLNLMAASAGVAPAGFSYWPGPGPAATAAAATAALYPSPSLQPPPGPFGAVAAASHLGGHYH
In a few lines: as §1

A further experiment deals with ETV5 (Homo sapiens, UniProt P41161 1-510). In a few lines: as §1
The next experiment concerns the target ELF4 (Homo sapiens, UniProt Q99607 1-663). The procedure, abridged: as §1
For the next experiment, the target named is T6, ELK4 (Homo sapiens, UniProt P28324-2 1-405).
T6 sequence: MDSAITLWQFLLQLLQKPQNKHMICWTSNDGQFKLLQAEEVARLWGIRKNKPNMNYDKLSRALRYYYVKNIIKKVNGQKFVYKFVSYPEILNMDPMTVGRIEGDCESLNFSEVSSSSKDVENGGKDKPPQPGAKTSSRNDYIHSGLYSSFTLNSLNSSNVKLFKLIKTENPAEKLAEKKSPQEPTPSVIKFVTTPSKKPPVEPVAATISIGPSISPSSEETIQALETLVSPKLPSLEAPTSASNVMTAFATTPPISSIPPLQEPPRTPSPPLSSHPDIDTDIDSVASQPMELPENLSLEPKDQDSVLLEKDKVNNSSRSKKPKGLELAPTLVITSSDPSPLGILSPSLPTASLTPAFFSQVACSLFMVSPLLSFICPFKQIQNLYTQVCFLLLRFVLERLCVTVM
The procedure, abridged:
as §1

Another experiment has as its target T7, ETV2 (Homo sapiens, UniProt O00321 1-342).
T7 sequence: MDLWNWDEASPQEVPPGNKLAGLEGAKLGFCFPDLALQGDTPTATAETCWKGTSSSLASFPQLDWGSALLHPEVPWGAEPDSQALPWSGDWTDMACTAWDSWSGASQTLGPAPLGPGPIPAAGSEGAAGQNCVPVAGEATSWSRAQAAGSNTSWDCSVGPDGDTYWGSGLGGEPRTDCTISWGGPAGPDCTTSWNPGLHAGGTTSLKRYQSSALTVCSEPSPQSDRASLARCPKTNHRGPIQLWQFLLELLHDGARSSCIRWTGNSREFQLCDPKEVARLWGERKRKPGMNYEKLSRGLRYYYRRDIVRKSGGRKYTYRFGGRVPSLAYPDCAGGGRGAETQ
The procedure, abridged:
as §1

Another experiment addresses ETV1 (Homo sapiens, UniProt P50549 1-477). The procedure, abridged:
as §1

Another experiment deals with T8, ERF (Homo sapiens, UniProt P50548 1-548).
T8 sequence: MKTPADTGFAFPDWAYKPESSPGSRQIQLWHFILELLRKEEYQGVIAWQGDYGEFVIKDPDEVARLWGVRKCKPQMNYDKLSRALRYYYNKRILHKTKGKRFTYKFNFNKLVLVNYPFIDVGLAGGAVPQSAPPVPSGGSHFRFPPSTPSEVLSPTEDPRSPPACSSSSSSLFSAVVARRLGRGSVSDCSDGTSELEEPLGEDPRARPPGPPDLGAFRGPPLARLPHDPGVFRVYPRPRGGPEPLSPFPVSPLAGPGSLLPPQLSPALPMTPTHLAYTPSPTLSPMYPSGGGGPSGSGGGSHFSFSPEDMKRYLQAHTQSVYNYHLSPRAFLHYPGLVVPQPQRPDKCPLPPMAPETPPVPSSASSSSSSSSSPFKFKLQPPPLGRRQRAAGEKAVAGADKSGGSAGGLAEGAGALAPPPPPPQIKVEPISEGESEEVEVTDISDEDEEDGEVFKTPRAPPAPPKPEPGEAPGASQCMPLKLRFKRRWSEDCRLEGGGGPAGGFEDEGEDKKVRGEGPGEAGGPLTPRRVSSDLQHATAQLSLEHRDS
The procedure, abridged: as §1

The target of a further experiment is T9, ETV3L (Homo sapiens, UniProt Q6ZN32 1-361).
T9 sequence: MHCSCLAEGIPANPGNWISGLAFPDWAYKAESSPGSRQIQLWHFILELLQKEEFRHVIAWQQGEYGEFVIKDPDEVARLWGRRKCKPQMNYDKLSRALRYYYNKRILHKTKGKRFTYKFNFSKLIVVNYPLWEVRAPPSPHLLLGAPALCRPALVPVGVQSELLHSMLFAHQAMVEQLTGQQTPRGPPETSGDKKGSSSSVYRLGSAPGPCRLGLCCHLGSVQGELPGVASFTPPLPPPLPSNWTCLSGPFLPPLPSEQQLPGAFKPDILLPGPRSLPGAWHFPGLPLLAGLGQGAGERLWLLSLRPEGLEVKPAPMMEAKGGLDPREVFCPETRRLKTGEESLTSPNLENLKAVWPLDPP
The procedure, abridged: as §1

The target of the next experiment is T10, ETS2 (Homo sapiens, UniProt P15036 1-469).
T10 sequence: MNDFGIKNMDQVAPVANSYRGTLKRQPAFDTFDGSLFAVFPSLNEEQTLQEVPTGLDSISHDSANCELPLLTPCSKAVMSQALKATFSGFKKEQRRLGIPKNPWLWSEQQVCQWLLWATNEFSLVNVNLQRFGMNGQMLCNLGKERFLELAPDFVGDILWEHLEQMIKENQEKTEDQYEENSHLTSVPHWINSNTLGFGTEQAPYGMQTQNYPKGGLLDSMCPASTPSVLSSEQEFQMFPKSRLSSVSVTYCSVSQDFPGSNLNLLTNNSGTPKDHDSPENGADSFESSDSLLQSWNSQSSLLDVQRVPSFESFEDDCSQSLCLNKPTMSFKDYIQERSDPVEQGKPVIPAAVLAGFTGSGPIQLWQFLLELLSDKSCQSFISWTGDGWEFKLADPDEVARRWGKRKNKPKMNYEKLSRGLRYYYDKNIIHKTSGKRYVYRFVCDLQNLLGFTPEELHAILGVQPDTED
The procedure, abridged: as §1

Another experiment deals with T11, SPDEF (Homo sapiens, UniProt O95238 1-335).
T11 sequence: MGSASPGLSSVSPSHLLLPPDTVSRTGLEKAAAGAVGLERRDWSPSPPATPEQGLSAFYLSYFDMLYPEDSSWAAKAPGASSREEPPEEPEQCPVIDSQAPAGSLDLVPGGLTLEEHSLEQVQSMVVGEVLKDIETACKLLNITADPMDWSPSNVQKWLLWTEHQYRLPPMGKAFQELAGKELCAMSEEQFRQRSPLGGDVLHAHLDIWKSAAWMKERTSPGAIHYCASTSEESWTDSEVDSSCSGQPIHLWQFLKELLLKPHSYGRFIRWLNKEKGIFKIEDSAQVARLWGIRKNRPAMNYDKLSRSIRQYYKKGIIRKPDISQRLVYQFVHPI
In a few lines:
as §1

The next experiment deals with T12, ETV7 (Homo sapiens, UniProt Q9Y603 1-341).
T12 sequence: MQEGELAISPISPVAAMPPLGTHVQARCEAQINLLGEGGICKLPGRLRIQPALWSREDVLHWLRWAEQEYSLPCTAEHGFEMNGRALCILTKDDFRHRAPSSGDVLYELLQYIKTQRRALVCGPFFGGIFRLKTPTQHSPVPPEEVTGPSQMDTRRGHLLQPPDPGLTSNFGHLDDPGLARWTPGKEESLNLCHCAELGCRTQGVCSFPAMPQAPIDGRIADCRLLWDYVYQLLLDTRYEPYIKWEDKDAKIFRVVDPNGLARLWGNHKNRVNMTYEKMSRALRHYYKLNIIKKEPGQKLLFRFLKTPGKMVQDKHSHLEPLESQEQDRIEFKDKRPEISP
The procedure, abridged: as §1

For another experiment, the target named is T13, ETV3 (Homo sapiens, UniProt P41162-2 1-143).
T13 sequence: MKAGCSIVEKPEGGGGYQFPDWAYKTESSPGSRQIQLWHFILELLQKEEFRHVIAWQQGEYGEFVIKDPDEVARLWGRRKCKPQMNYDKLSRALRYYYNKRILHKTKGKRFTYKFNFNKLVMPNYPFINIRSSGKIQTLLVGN
The procedure, abridged: as §1

A further experiment addresses ETV6 (Homo sapiens, UniProt P41212 1-452). In a few lines: as §1

Sequence of ELF1 (P32519 whole entry): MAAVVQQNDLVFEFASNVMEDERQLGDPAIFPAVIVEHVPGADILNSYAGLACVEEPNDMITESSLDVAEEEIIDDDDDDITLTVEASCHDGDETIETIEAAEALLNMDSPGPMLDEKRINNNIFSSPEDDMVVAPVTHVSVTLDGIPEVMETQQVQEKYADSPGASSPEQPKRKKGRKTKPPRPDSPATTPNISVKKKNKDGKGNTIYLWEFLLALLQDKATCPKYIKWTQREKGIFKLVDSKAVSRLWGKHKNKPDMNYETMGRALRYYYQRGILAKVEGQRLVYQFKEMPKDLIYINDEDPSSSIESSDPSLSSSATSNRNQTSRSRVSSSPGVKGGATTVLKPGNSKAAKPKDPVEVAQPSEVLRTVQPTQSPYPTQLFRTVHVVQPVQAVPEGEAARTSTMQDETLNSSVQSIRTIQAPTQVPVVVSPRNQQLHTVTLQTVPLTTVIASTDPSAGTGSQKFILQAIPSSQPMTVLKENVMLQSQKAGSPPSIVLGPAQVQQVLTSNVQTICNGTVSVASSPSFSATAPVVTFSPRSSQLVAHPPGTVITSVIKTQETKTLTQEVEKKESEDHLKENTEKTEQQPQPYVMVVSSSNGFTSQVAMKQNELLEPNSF
Sequence of ETV5 (P41161 whole entry): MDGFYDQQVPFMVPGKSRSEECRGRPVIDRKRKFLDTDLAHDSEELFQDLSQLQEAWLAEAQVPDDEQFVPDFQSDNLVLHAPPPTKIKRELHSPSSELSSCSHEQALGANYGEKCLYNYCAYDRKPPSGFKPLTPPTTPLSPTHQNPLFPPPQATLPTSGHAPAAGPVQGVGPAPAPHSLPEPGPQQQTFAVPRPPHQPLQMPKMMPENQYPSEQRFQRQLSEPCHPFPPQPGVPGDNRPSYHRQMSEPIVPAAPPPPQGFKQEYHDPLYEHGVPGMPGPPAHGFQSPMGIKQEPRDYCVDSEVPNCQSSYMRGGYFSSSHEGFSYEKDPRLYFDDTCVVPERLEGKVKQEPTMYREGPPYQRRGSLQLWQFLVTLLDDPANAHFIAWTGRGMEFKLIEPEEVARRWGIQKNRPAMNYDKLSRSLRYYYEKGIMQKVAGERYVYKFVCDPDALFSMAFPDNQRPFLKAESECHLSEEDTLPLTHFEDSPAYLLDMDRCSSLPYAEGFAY
Sequence of ETV1 (P50549 whole entry): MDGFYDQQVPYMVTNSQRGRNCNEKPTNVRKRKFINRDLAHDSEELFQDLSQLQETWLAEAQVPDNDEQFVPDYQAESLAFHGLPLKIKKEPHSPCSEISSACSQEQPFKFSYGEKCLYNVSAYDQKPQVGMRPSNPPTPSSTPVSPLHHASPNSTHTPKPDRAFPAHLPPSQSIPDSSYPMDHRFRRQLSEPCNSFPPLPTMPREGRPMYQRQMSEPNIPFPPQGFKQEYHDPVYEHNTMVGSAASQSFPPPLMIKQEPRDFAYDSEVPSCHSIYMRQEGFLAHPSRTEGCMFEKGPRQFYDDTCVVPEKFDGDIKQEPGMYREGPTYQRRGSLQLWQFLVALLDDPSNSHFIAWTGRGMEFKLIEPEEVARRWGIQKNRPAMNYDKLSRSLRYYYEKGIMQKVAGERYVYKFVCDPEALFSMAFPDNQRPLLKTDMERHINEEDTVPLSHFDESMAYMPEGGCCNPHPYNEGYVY
Sequence of ETV6 (P41212 whole entry): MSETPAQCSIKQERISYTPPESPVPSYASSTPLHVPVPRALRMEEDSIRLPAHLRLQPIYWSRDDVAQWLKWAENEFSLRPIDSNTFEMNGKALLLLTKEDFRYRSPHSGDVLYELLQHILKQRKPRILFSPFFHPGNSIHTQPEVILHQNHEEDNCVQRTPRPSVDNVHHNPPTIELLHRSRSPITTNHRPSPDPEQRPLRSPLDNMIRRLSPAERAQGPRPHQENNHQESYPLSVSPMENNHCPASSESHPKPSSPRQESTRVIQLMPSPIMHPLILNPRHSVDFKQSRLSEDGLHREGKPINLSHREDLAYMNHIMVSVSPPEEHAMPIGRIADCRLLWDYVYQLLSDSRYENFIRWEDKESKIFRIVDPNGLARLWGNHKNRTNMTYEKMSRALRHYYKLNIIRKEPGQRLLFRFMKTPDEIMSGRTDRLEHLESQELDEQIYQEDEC
Sequence of ELF4 (Q99607 whole entry): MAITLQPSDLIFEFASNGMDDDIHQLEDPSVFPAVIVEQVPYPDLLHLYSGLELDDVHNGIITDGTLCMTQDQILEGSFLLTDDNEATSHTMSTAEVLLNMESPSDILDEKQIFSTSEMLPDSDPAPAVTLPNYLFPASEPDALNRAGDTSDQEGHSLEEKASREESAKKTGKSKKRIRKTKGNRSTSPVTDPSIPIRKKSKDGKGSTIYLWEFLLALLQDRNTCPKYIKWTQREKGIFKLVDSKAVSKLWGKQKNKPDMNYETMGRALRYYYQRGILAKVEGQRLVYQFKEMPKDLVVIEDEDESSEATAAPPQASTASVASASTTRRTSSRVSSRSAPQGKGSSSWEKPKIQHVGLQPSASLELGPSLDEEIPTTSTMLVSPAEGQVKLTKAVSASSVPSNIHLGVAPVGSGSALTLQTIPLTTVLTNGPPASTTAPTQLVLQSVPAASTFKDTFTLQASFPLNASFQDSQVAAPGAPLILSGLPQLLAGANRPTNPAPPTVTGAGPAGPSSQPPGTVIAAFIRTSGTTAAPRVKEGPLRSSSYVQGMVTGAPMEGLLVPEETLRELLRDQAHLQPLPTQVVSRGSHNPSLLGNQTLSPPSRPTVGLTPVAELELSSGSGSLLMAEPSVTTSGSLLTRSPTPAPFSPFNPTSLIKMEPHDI
Sequence of SPIB (Q01892 whole entry): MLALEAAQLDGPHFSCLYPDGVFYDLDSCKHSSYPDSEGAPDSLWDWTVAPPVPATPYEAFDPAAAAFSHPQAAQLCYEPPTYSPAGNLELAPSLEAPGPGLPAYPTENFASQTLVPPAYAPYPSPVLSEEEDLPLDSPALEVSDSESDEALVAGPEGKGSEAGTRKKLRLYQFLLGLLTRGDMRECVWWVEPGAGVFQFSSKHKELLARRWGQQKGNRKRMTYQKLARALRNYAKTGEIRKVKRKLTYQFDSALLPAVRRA

For TCAAGT, the binding signal in the experiment with ELK1 is 1.14 fold enrichment (6-mer frequency, TF over GST control); in the experiment with GABPA, 1.07 fold enrichment (6-mer frequency, TF over GST control); with ERG it was 1.04 fold enrichment (6-mer frequency, TF over GST control); with ELF1, 1.02 fold enrichment (6-mer frequency, TF over GST control); with EHF it was 1.12 fold enrichment (6-mer frequency, TF over GST control); with SPI1, 1.06 fold enrichment (6-mer frequency, TF over GST control). Moreover, the binding signal is 1.08 fold enrichment (6-mer frequency, TF over GST control) in the experiment with SPIB; 1.05 fold enrichment (6-mer frequency, TF over GST control) in the experiment with FEV; 1.07 fold enrichment (6-mer frequency, TF over GST control) in the experiment with ETV5; 1.13 fold enrichment (6-mer frequency, TF over GST control) with ELF4; 1.19 fold enrichment (6-mer frequency, TF over GST control) in the experiment with ELK4; 1.06 fold enrichment (6-mer frequency, TF over GST control) with ETV2. The binding signal with ETV1 is 1.15 fold enrichment (6-mer frequency, TF over GST control); with ERF, 1.06 fold enrichment (6-mer frequency, TF over GST control); in the experiment with ETV3L it was 1.12 fold enrichment (6-mer frequency, TF over GST control); with ETS2 it was 1.09 fold enrichment (6-mer frequency, TF over GST control); with SPDEF, 1.17 fold enrichment (6-mer frequency, TF over GST control); with ETV7, 1.03 fold enrichment (6-mer frequency, TF over GST control). For the same sequence, the binding signal with ETV3 is 1.1 fold enrichment (6-mer frequency, TF over GST control); with ETV6, 1.07 fold enrichment (6-mer frequency, TF over GST control).
